Out of some 330,000 compounds screened, about 1,900 (0.58%) were called active. Another 4% or so got no clear call; they are omitted. The list is a sample of the results. Results with a measured potency or affinity are listed apart. Values without a mark were called inactive. Rule as the data show it: inconclusive = inhibition above about 70% without an active follow-up result; inactive = below that.

The test can be described thus: M. tuberculosis growth inhibition, HTS (AID 449762).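 Also: bacterial growth assessed after seven days of incubation.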 Conditions: M. tuberculosis H37Rv growth inhibition, 7H9 media; at 25 µM; active compounds read high.
Regarding `COc1ccc(O)c(CN2CCCC(N3CCN(c4ccccc4OC)CC3)C2)c1` (stereo not given), the inhibition is 4.68%.

On to `O=C(CCNC(=O)c1ccccc1Cl)Nc1nccs1`, for which the inhibition was -4%. The same measure for `COc1ccc(N(CC(=O)NCCc2ccccc2)C(=O)c2csnn2)cc1OC`: -2.24%; for `COc1ccc(C2CC2/C(C)=N/OC(=O)C2CC2)cc1` (stereo not given): 68.7%; for `COc1ccc(C2CC2C(C)=O)cc1` (stereo not given): -4.29%. With `CC(C)(C)OC(=O)N1CCC(CC2CC(c3ccncc3)=NO2)(C(=O)O)CC1` (stereo not given), the inhibition is -6.97%. Under `O=c1c2ccccc2nnn1CSc1ccc2ccccc2n1` stands -1.57%; under `CSc1ccc(S(=O)(=O)NCC(=O)OCC(=O)N2CCCCC2C)cc1[N+](=O)[O-]` (stereo not given), -8.12%; under `COc1ccc(-c2nsc3c(N4CCCC4)ncnc23)cc1`, 5.98%. Under `COc1ccc(-c2nsc3c(N4CCCCC4)ncnc23)cc1` stands -0.13%; under `Cc1ccc(CNC(=O)Cn2cccc2C(=O)c2ccccc2C)cc1`, -0.89%.

Take `CCN(CC)S(=O)(=O)c1cccc(C(=O)N/N=C/c2ccccn2)c1`: the inhibition was -3.65%. The same measure for `O=C(Nc1ccc(Br)cc1Cl)c1ccc(OCC2CCCO2)cc1` (stereo not given): 3.35%; for `CCOC(=O)C1(Cc2cccc(Cl)c2)CCCN(C(=O)c2cnn(CC)c2)C1` (stereo not given): -5.14%; for `CCOc1ccc(NC(=O)COC(=O)c2ccc3c(c2)OCCO3)cc1`: 9.4%.

On to `CCOc1ccc(C(=O)Nc2ccc3c(c2)OCCO3)cc1`, for which the inhibition was 9.28%. The same measure for `Cc1c(/C=N\NC(=O)c2c[nH]c3ccccc23)cnn1C`: 6.8%; for `COc1ccccc1NC(=S)N1CCN(C(=O)C2CCCO2)CC1` (stereo not given): 4.95%. Take `COC(=O)c1c(NC(=O)CC2SC(N)=NC2=O)sc2c1CCC(C)C2` (stereo not given): the inhibition was -3.66%.

Take `COC(=O)c1c(NC(=O)CC2SC(N)=NC2=O)sc2c1CCCC2` (stereo not given): the inhibition is -10.2%. Under `COc1ccc(C(=O)c2c(-c3ccc(OC)cc3)oc3ccc(-c4ccc(OC)nc4)cc23)cc1` stands 64.6%; under `CCCC12CN3CC(CCC)(CN(C1)C3c1ccco1)C2=O` (stereo not given), -6.51%; under `CCCC12CN3CC(C)(CN(C1)C3c1ccco1)C2=O` (stereo not given), -1.36%. The same measure for `Cc1ccccc1C(=O)Nc1c(C(=O)N(CCN(C)C)Cc2ccco2)oc2ccccc12`: 13.6%; for `CN(C)CCN(Cc1ccco1)C(=O)c1oc2ccccc2c1NC(=O)COc1ccccc1`: 13.6%; for `CN(C(=O)CSc1nnc(-c2ccncc2)n1-c1ccccc1)C1CCS(=O)(=O)C1` (stereo not given): -8.96%.

As to `O=C(NC1CCCCCC1)c1cccc(COCC(F)(F)F)c1`, the inhibition was -0.72%. The same measure for `C/C(=N\NC(=S)NCc1ccccc1)c1ccccc1F`: -2.93%.

For `C/C(=N\NC(=S)NCCc1ccccc1)c1ccc(O)cc1O`, the inhibition is 3.81%. Under `Cc1noc(C)c1S(=O)(=O)Nc1ccc(C(=O)N2CCC(C)CC2)cc1` stands 8.59%; under `Cc1ccc(N2CC(C(=O)N3CCC(C(=O)Nc4nnc(C(C)(C)C)s4)CC3)CC2=O)cc1` (stereo not given), 4.69%; under `OCC1(Cc2ccc(Cl)cc2)CCN(CCCc2ccccc2)CC1`, 39.2%. With `COc1cnc(-c2ccccc2)nc1Oc1ccc(Cl)cc1C`, the inhibition was 3.24%. The same measure for `COc1cnc(-c2ccccn2)nc1Oc1ccc(Cl)cc1`: 2.17%; for `Cc1cc(C)cc(OCC(=O)N2Cc3ccccc3CC2C(=O)O)c1` (stereo not given): 10.5%; for `CC(CC(=O)Nc1ccc(-c2ccno2)cc1)n1cccn1` (stereo not given): 21.4%. As for `Cc1ccc(CNC(=O)COC(=O)c2cc(=O)[nH]c3ccccc23)cc1`, the inhibition is 6.93%. Under `N#Cc1ccccc1/C=N/Nc1nc(-c2ccccc2)c2cc(Cl)ccc2n1` stands -2.26%; under `N#Cc1ccccc1/C=N/Nc1nc(-c2ccccc2)c2cc(Br)ccc2n1`, 6.43%; under `COCCNC(=S)Nc1ccc2nc(N3CCOCC3)cc(C)c2c1`, -5.25%. The same measure for `O=C(COC(=O)CNC(=O)c1ccc(Cl)c([N+](=O)[O-])c1)NCC1CCCO1` (stereo not given): -15.8%.

Take `Cc1cc(NCCC(C)C)n2nc(C)c(-c3ccccc3)c2n1`: the inhibition is 67.4%. As to `Cc1nn2c(N3CCCC3)cc(C(C)C)nc2c1-c1ccccc1`, the inhibition is 2.45%. With `CCS(=O)(=O)Nc1ccc(C2=NN(C(=O)c3ccco3)C(c3cccc(F)c3)C2)cc1` (stereo not given), the inhibition is 23.2%. The same measure for `Cn1nc(C(F)(F)F)c2cc(NC(=O)OCc3ccc(F)cc3)sc21`: 10.2%. The same measure for `COc1ccc(COC(=O)Nc2cc3c(C(F)(F)F)nn(C)c3s2)cc1`: -0.32%; for `CC1CCC(NC(=O)c2ccc(NS(=O)(=O)c3ccc4[nH]c(=O)[nH]c4c3)cc2)CC1` (stereo not given): -6.1%; for `CC1(c2nnc(-c3ccccc3)o2)CC(c2ccc([N+](=O)[O-])cc2)=NO1` (stereo not given): -0.65%.

For the compound `COC(=O)c1ccc(NC(=O)c2ccc[n+]([O-])c2)cc1`, the inhibition is -4.13%. Under `c1ccc2nc3c(nc2c1)OCC1CCCCN31` (stereo not given) stands 3.14%; under `CC1(C(=O)N(CC(=O)NC2CCCC2)Cc2ccc(Cl)cc2)CC(=O)N=C2C=CC=CN21` (stereo not given), -2.69%.

As for `Cc1ccccc1NC(=O)NC(N)=O`, the inhibition was -2.65%.

On to `Cc1ccc(-c2csc(/C(C#N)=C/Nc3ccc4c(c3)OCCO4)n2)cc1`, for which the inhibition is 7%. Under `CCN(CC)CCOC(=O)c1ccc(N/C=C(/C#N)c2nc(-c3cc4ccccc4oc3=O)cs2)cc1` stands 9.42%; under `Cc1cc(CN(C)C(=O)c2ccc3nc(Cc4ccccc4F)oc3c2)n[nH]1`, -6.04%; under `Cc1cccc(C(=O)OCC(=O)N(C)CC(=O)Nc2ccc(Cl)c(C(F)(F)F)c2)c1`, 1.53%. The same measure for `Cc1ccc(-c2cc(C(=O)N3CCOCC3)no2)cc1`: 6.22%; for `O=C(O)c1cccnc1Nc1cccc(C(F)(F)F)c1`: -0.01%; for `CNC(=O)c1cccnc1Nc1cccc(C(F)(F)F)c1`: -4.06%.

In the case of `Cc1ccc(C(=O)N(CC(=O)NC2CCCC2)c2cccc(F)c2)s1`, the inhibition is 9.2%.

Broadly, the inhibition is the drop in the measured response relative to a control, in per cent.

The record behind these values is PubChem BioAssay AID449762 (Southern Research Specialized Biocontainment Screening …, 2010).
